Mtb FBA inh – inhibitors of M. tuberculosis fructose-bisphosphate aldolase. P9WQA3. purified M. tuberculosis FBA, fluorescence read-out. inhibition, % at 1 µM. 360,000 compounds, 2.3% hits;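 further: 0% = vehicle and 100% = reference inhibitor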
Rv3671c protease – inhibits the M. tuberculosis serine protease Rv3671c; 320,000 compounds, 0.048% hits; inhibition, % at 5.96 µM; P9WHR9; in the data active means inhibition above about 38%;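 further: extracellular domain of Rv3671c used as enzyme; 0% = enzyme with DMSO and 100% = no enzyme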
Target sequence (P9WHR9 whole entry, looked up, the tested form may be a part): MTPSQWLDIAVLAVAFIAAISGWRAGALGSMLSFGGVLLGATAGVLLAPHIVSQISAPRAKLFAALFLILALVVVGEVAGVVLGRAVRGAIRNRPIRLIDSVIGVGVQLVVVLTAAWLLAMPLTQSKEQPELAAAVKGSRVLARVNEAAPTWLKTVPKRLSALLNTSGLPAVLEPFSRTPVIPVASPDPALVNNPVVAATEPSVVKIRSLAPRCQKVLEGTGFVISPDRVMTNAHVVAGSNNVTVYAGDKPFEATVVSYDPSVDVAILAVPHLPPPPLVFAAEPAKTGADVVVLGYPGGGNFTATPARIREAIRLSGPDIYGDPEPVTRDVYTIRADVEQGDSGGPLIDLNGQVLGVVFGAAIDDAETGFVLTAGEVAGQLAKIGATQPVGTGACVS
Mtb UGM inh – Mtb UDP-galactopyranose mutase inhibition | 320,000 compounds, 0.06% hits | inhibition, % at 10 µM | purified UGM, fluorescence polarization probe displacement | P9WIQ1; in the data active means inhibition above about 10%, passing the limit was not always enough
GDH-TPI counter-1 – counter-screen for M. tuberculosis FBA inhibitors: GDH-TPI coupled enzymes | GDH-TPI coupled enzyme counterscreen, NADH absorbance | inhibition, % at 4.8 µM | 360,000 compounds, 1.2% hits; in the data active means inhibition above about 30%;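 further: 0% = DMSO wells and 100% = wells lacking the enzyme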
Mtb FBA inh conf – Mtb FBA inhibition, confirmed. shares compounds with Mtb FBA inh. AID 651616. inhibition, % at 1 µM. 5,600 compounds, 78% hits. purified M. tuberculosis FBA, fluorescence read-out;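 further: 0% = vehicle wells and 100% = reference inhibitor wells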
GDH-TPI counter-2 – GDH-TPI inhibition counter-screen for FBA inhibitors; shares compounds with Mtb FBA inh; GDH-TPI coupled enzyme counterscreen, fluorescence; inhibition, % at 1 µM; 5,600 compounds, 81% hits; AID 652141; in the data active means inhibition above about 10%
The depositor's hits bear a star; x = not tested or not shown; + = active, no number; ! = a repeat was not active. An excerpt weighted towards active compounds, which were near 3.5% of everything screened. Unless noted, no stated cut-off is given here; in the data, active means inhibition above about 27%; inactive means the rest.

SMILES	Mtb FBA inh	Rv3671c protease	Mtb UGM inh	GDH-TPI counter-1	Mtb FBA inh conf	GDH-TPI counter-2
CCOC(=O)c1ccc2nc(C)c3c(c2c1)OC(C)C3 (configuration not stated)	38*	-5	0	-1	175*	130*
CCOc1ccc(NC(=O)Nc2ccon2)cc1	-1	-4	0	-10	x	x
CCN(C(=O)Cn1nc(C)c([N+](=O)[O-])c1C)c1c(N)n(Cc2ccccc2)c(=O)[nH]c1=O	-1	-2	-1	2	x	x
COc1ccc(/C=N/NC(=O)c2cc[n+]([O-])cc2)cc1OC	-1	-2	-4	21	x	x
CC(C)c1ccc(C(=O)Nc2ccc(S(=O)(=O)NC3=NCCCCC3)cc2)cc1	0	x	x	-12	x	x
N#Cc1cc2c(nc1SCC(=O)O)CCCCC2	-1	-2	-2	6	x	x
C#CCOc1ccc(C2C3=C(CC(C)(C)CC3=O)N(CC(=O)O)C3=C2C(=O)CC(C)(C)C3)cc1	92*	-10	3	1	8	-6
Cc1ccc(-c2cc(C(=O)O)c3cc(Br)ccc3n2)s1	32*	x	-3	41*!	197*!	194*!
Nc1c(Cl)cc(Cl)cc1C(=O)OCC(=O)NC1CC1	84*	0	-1	10	8	0
CCOC(=O)Cn1c2ccccc2n2nc(CCC(=O)O)c(=O)nc12	58*	-6	-1	2	-2	-3
Nc1ccc(-c2nnc(-c3ccc(N)cc3)o2)cc1	74*	1	-1	36*	92*	82*
COc1ccc(C2C(C(C)=O)=C(O)C(=O)N2Cc2ccccc2)c(OC)c1 (configuration not stated)	-1	-12	1	5	x	x
CSCCC(NC(=O)COc1ccccc1)C(=O)N1CCCCCC1 (configuration not stated)	-2	1	-1	-4	x	x
O=C(NN=Cc1ccc(O)cc1O)c1ccccc1NS(=O)(=O)c1cccs1	41*	19	2	6	-3	-1
CCN(CC)CCN(Cc1cc2cc3c(cc2[nH]c1=O)OCO3)C(=S)NCCCOC	39*	-5	-2	27	97*	81*
Oc1ccc2c(c1)oc1cc(O)ccc12	14	11	-1	-5	x	x
Cc1ccc(S(=O)(=O)N2CCCCC2)cc1C(=O)OC(C)C(=O)NCC1CCCCC1 (configuration not stated)	1	x	x	-5	x	x
COc1ccc(C(O)c2ncc(-c3ccccc3OC)[nH]2)cc1F (configuration not stated)	-3	x	x	3	x	x
Cc1ccc(-c2csc3nc4cc(C(=O)NC5CCC(O)CC5)ccc4c(=O)n23)cc1 (configuration not stated)	30*	-10	-4	6	0	-2
COc1cc(/C=N/N=C2/NC(=O)C(CC(=O)O)S2)ccc1OCc1cccc(Cl)c1 (configuration not stated)	-2	2	0	25	x	x
CCOC(=O)c1c(-c2ccccc2)cn2c(C)cc(C)nc12	30*	4	0	6	90*	56*
CCC(CC)c1nnc(NC(=O)CSCC(=O)Nc2cc(C)on2)s1	-2	2	-3	7	x	x
COc1cccc2c1C(=O)c1c(O)c3c(c(O)c1C2=O)CC(O)(C(=O)CO)CC3OC1CC(N(C)C)C(O)C(C)O1 (configuration not stated)	-7	x	x	3	x	x
c1ccc2sc(Nc3nc4cc5c(cc4s3)OCO5)nc2c1	29*	3	-1	16	2	-3
Cc1cccc(C(=O)Nc2ccc3c(c2)C(=O)NC3=O)c1	45*	-7	-1	17	0	2
SMILES	Mtb FBA inh	Rv3671c protease	Mtb UGM inh	GDH-TPI counter-1	Mtb FBA inh conf	GDH-TPI counter-2
COc1ccc(NC(=O)/C(C#N)=C/c2ccc(Sc3nncn3C)c([N+](=O)[O-])c2)cc1	-1	0	0	-2	x	x
Nc1ccc2oc(-c3ccccn3)nc2c1	0	-4	-2	15	x	x
COc1ccc(OC)c(CC(=O)Nc2ccc3c(c2)c(=O)n(C)n3Cc2cccc(C(F)(F)F)c2)c1	111*	x	x	-5	36*	28*
CCc1nc(N2CCN(C(=O)c3ccco3)CC2)c(C#N)c2c1COC(C)(C)C2	40*	5	0	5	57*	39*
COc1ccc(OC)c(S(=O)(=O)Oc2ccc(N)c3ccccc23)c1	1	-33	2	20	x	x
C/C(=C\COc1cc(=O)[nH]c2ccccc12)CCC(O)C(C)(C)O (configuration not stated)	3	-2	5	-5	x	x
CCS(=O)(=O)c1ccc2oc(Nc3cccc(OC)c3)nc2c1	0	-4	7	-3	x	x
N#C/C(=N\Nc1ccc(Cl)c(Cl)c1)C(=O)C1CC1	66*	9	0	18	1	-3
Cc1ccc(NC(=O)CSC(C)C(=O)OCc2cc(=O)oc3cc(O)ccc23)cc1 (configuration not stated)	41*	x	x	12	+	+
O=C(c1ccco1)N1CCN(C(=O)c2cc3ccccc3oc2=O)CC1	2	4	1	10	x	x
c1ccc(Nc2c(-c3ccco3)nc3ccccn23)cc1	111*	2	1	12	99*	71*
C[C@@H](NC(=O)c1cc2c([nH]c3ccccc32)c(-c2ccccc2)n1)C(=O)O	29*	-3	1	7	71*	61*
CCc1nc2ccc(C(=O)N3CCN(C)CC3)cn2c1N(C)CCC(C)C	-3	x	x	7	x	x
CCc1c(C)c2ccc(OCC(=O)OC)cc2oc1=O	70*	-5	-2	17	61*	48*
Cc1cccc(NC(=O)Cn2c(O)c(N=NC(N)=S)c3ccccc32)c1	35*	-5	0	26	187*	146*
COc1ccc(NC(=O)C2(C)Cc3c(-c4ccc(N(C)C)cc4)ccnc3O2)cn1 (configuration not stated)	40*	x	x	27	129*	103*
COc1ccc(/C=C(/NC(=O)c2ccc(OC)c(OC)c2)C(=O)NCCCn2ccnc2)cc1	0	0	-2	6	x	x
Cn1c2ccccc2c(=O)c2ccc(NCCc3cccs3)cc21	109*	-13	-3	30	5	-1
Cc1cc(C)c2nc(NCCCNC(=S)NCCCN(C)C)c(C#N)cc2c1	58*	2	-4	1	52*	43*
Cc1ccc2nc3c(c(N)c2c1)CCN3c1ccccc1	29*	-7	-1	15	+	+

Screening data from PubChem BioAssay.
